# Columns and labels:
# Assay in all cases: DAPPL (digital affinity profiling via proximity ligation, sequencing); 10 mM Tris-HCl pH 7.5, 50 mM NaCl, 1 mM DTT, 4% glycerol, room temperature, 30 min; GST-TFs on glutathione beads, 16-mer random dsDNA library, 0.1% formaldehyde crosslink after washing; high values mean tight binding
# FEV = biological target: T1, FEV (Homo sapiens, UniProt Q99581 1-238); conditions: protein: recombinant; tags: N-terminal GST; dsDNA, one strand shown
# T1 sequence: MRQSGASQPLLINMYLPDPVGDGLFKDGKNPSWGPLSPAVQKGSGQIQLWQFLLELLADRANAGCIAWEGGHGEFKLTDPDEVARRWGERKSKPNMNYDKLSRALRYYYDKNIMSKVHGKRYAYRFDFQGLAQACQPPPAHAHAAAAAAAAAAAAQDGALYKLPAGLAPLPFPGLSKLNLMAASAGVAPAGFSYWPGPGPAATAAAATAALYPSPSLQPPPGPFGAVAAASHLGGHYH
# In short: (§1)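 Human transcription factors fused to GST were expressed in yeast, captured on glutathione beads, given DNA barcodes and pooled with a GST-only negative control. Pools were incubated with 200 nmole of a 16-mer random double-stranded DNA library in Tris/NaCl/DTT/glycerol buffer at room temperature for 30 min. They were then washed, crosslinked with 0.1% formaldehyde, proximity-ligated (BsaI/T4 ligase, 1 h, 37 °C), PCR-amplified and sequenced on an Illumina NextSeq500. Binding signal is each 6-mer's read frequency for a factor divided by its frequency for the GST control.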
# ETV5 = ETV5 (Homo sapiens, UniProt P41161 1-510); conditions: protein: recombinant; tags: N-terminal GST; dsDNA, one strand shown
# In short: as §1
# HSF1 = HSF1 (Homo sapiens, UniProt Q00613 1-529); conditions: protein: recombinant; tags: N-terminal GST; chain copies: 3; dsDNA, one strand shown
# In short: as §1
# SPIC = biological target: T2, SPIC (Homo sapiens, UniProt Q8N5J4 1-248); conditions: protein: recombinant; tags: N-terminal GST; dsDNA, one strand shown
# T2 sequence: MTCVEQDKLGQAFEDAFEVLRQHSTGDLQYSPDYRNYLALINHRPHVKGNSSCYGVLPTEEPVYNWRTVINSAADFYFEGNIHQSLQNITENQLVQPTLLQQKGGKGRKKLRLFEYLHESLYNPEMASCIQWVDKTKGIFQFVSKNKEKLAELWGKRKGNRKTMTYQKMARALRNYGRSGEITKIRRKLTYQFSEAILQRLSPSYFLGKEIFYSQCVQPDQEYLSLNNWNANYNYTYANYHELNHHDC
# In short: as §1
# ELF4 = ELF4 (Homo sapiens, UniProt Q99607 1-663); conditions: protein: recombinant; tags: N-terminal GST; dsDNA, one strand shown
# In short: as §1
# ELK4 = biological target: T3, ELK4 (Homo sapiens, UniProt P28324-2 1-405); conditions: protein: recombinant; tags: N-terminal GST; dsDNA, one strand shown
# T3 sequence: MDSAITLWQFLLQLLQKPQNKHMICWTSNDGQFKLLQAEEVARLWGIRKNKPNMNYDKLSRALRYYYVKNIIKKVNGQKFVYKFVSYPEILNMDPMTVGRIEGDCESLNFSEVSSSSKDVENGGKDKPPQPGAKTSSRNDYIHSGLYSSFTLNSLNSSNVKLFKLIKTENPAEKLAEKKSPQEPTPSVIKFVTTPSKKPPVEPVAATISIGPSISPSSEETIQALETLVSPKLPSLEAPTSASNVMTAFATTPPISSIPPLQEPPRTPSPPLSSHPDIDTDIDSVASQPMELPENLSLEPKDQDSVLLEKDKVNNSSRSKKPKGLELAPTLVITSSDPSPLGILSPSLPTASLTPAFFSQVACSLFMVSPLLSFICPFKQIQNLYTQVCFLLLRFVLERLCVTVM
# In short: as §1
# ETV2 = biological target: T4, ETV2 (Homo sapiens, UniProt O00321 1-342); conditions: protein: recombinant; tags: N-terminal GST; dsDNA, one strand shown
# T4 sequence: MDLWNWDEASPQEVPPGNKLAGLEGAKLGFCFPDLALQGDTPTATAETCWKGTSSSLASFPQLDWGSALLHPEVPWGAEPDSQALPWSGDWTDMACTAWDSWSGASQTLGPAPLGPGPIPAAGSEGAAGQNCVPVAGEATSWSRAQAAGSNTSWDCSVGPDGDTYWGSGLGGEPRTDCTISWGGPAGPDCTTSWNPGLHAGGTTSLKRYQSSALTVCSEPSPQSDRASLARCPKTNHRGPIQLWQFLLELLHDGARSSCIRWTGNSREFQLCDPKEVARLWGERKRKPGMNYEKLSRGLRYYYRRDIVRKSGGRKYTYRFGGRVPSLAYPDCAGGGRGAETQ
# In short: as §1
# ELF3 = biological target: T5, ELF3 (Homo sapiens, UniProt P78545 1-371); conditions: protein: recombinant; tags: N-terminal GST; dsDNA, one strand shown
# T5 sequence: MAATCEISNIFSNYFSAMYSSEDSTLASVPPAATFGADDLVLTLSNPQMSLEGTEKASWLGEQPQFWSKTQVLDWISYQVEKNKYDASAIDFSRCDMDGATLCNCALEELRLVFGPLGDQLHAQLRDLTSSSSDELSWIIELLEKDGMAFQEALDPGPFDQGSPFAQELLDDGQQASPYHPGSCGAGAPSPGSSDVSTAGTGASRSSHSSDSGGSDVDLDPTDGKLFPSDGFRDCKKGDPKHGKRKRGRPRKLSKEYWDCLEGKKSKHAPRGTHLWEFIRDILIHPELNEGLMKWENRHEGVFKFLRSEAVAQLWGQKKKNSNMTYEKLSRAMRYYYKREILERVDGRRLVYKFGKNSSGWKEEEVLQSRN
# In short: as §1
# CRX = CRX (Homo sapiens, UniProt O43186 1-299); conditions: protein: recombinant; tags: N-terminal GST; dsDNA, one strand shown
# In short: as §1
# ETV1 = ETV1 (Homo sapiens, UniProt P50549 1-477); conditions: protein: recombinant; tags: N-terminal GST; dsDNA, one strand shown
# In short: as §1
# ERF = biological target: T6, ERF (Homo sapiens, UniProt P50548 1-548); conditions: protein: recombinant; tags: N-terminal GST; dsDNA, one strand shown
# T6 sequence: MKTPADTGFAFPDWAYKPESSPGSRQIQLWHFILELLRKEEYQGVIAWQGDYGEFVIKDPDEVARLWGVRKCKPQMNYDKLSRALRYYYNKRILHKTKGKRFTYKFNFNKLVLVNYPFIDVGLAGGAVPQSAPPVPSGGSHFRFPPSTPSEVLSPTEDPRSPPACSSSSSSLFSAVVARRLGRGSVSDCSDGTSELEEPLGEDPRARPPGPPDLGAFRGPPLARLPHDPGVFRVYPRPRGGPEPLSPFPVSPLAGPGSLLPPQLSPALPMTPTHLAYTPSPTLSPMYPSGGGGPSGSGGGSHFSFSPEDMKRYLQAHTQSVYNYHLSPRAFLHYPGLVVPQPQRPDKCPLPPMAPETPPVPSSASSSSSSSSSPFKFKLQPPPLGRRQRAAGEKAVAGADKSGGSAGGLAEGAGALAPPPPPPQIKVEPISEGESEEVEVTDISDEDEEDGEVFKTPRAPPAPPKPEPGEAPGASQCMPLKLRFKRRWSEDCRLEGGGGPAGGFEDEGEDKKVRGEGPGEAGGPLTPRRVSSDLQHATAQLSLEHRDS
# In short: as §1
# ETV3L = biological target: T7, ETV3L (Homo sapiens, UniProt Q6ZN32 1-361); conditions: protein: recombinant; tags: N-terminal GST; dsDNA, one strand shown
# T7 sequence: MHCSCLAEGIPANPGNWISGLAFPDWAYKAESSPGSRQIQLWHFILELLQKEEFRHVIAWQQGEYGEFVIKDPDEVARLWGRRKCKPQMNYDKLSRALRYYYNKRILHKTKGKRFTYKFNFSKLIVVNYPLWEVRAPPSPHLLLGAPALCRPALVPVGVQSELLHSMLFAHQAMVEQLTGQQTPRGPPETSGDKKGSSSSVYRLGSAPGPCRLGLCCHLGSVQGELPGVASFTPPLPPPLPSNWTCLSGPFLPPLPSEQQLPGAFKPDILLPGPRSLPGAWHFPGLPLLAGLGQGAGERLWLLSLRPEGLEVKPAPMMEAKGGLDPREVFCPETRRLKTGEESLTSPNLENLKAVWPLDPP
# In short: as §1
# ETS2 = biological target: T8, ETS2 (Homo sapiens, UniProt P15036 1-469); conditions: protein: recombinant; tags: N-terminal GST; dsDNA, one strand shown
# T8 sequence: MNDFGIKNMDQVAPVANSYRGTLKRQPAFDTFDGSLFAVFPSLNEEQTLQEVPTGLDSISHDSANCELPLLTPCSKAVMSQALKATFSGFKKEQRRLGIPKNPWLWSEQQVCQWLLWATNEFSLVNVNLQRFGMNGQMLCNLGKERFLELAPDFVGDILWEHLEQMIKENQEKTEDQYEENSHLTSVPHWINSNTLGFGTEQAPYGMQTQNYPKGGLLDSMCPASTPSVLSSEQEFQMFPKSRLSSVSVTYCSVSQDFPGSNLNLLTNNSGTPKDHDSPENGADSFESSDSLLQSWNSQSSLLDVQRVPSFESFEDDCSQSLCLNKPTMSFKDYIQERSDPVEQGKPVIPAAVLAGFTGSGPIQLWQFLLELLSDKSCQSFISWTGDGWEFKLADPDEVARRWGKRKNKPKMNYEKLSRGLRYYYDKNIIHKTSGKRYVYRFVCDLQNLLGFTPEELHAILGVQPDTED
# In short: as §1
# SPDEF = biological target: T9, SPDEF (Homo sapiens, UniProt O95238 1-335); conditions: protein: recombinant; tags: N-terminal GST; dsDNA, one strand shown
# T9 sequence: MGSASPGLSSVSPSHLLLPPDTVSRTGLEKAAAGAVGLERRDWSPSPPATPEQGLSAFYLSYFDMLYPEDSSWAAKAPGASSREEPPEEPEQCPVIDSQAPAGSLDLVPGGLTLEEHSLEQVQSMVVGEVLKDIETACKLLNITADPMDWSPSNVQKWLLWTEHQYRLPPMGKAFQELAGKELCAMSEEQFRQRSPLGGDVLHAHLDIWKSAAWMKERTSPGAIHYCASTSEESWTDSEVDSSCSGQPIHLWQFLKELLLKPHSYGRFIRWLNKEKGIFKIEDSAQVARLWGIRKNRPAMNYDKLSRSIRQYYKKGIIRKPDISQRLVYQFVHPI
# In short: as §1
# ETV7 = biological target: T10, ETV7 (Homo sapiens, UniProt Q9Y603 1-341); conditions: protein: recombinant; tags: N-terminal GST; dsDNA, one strand shown
# T10 sequence: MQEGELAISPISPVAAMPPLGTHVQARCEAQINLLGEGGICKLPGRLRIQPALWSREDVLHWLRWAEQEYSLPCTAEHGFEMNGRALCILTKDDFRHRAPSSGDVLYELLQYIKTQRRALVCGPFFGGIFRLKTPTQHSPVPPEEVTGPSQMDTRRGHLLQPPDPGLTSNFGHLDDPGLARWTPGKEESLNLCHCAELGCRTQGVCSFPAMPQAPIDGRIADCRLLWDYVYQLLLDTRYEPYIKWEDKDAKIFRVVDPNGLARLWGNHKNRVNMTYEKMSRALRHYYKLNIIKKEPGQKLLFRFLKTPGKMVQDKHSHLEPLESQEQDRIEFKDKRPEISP
# In short: as §1
# ELF5 = biological target: T11, ELF5 (Homo sapiens, UniProt Q9UKW6-2 1-255); conditions: protein: recombinant; tags: N-terminal GST; dsDNA, one strand shown
# T11 sequence: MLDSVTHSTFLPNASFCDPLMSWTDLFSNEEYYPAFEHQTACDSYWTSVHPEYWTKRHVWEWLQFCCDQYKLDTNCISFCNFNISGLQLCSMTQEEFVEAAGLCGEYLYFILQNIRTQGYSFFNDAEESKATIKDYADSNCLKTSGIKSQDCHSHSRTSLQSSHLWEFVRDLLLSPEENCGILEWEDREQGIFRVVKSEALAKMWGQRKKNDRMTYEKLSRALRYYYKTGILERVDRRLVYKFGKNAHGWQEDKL
# In short: as §1
# ETV3 = biological target: T12, ETV3 (Homo sapiens, UniProt P41162-2 1-143); conditions: protein: recombinant; tags: N-terminal GST; dsDNA, one strand shown
# T12 sequence: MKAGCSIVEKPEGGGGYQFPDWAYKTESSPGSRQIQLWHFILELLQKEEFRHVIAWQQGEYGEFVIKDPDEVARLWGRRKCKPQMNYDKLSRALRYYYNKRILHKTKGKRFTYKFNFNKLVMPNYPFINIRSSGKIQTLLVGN
# In short: as §1
# ETV6 = ETV6 (Homo sapiens, UniProt P41212 1-452); conditions: protein: recombinant; tags: N-terminal GST; dsDNA, one strand shown
# In short: as §1
# Chain of ELF4 (Q99607 whole entry): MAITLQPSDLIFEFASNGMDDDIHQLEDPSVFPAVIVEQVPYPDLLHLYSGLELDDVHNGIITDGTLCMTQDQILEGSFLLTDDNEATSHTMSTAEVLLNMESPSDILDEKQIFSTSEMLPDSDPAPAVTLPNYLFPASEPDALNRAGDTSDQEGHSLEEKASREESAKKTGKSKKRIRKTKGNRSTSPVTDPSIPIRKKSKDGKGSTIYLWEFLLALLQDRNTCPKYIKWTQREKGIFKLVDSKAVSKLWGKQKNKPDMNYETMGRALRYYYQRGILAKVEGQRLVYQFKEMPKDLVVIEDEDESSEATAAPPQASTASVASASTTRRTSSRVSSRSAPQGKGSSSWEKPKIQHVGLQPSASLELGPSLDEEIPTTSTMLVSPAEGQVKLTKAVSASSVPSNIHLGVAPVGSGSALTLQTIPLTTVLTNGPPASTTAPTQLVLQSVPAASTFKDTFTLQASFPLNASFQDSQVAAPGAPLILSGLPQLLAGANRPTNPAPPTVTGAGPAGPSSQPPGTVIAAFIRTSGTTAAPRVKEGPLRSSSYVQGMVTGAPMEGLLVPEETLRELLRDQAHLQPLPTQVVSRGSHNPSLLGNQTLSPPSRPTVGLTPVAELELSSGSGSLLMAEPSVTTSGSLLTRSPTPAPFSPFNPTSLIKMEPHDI
# Chain of CRX (O43186 whole entry): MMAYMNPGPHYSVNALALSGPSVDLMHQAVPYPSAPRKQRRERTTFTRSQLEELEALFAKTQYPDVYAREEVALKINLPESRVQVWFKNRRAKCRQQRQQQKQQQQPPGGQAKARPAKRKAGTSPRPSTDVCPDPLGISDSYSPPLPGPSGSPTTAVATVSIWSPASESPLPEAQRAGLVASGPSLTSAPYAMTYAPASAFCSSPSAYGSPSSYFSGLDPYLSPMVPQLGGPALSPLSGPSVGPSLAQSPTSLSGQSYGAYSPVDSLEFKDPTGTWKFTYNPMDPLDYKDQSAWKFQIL
# Chain of ETV5 (P41161 whole entry): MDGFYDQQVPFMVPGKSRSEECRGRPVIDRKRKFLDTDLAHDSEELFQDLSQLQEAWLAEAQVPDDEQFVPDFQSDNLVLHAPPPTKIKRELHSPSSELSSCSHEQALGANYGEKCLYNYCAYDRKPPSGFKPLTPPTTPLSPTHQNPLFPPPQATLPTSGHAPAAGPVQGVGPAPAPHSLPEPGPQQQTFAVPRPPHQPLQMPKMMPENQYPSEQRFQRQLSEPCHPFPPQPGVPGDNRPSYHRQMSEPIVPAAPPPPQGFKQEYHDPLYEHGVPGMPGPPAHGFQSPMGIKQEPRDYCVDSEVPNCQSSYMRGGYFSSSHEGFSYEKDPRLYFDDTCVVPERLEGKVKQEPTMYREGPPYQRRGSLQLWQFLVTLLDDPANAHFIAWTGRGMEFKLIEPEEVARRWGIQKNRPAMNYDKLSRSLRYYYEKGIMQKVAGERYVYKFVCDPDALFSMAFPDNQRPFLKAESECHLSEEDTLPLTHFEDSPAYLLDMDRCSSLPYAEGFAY
# Chain of HSF1 (Q00613 whole entry): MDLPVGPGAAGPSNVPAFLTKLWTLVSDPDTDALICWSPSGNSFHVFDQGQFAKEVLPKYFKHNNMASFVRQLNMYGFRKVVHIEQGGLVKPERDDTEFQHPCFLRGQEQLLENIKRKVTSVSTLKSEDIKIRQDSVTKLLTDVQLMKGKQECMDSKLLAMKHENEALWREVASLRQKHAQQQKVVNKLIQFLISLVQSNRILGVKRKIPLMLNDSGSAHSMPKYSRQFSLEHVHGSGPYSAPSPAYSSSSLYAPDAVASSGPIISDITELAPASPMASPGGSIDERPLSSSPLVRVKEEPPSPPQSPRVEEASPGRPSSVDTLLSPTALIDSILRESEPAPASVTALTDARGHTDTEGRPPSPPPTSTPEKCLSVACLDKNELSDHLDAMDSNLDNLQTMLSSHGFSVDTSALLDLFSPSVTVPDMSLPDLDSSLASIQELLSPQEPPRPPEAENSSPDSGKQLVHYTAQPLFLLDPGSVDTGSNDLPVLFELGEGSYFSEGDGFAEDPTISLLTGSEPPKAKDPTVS
# Chain of ETV1 (P50549 whole entry): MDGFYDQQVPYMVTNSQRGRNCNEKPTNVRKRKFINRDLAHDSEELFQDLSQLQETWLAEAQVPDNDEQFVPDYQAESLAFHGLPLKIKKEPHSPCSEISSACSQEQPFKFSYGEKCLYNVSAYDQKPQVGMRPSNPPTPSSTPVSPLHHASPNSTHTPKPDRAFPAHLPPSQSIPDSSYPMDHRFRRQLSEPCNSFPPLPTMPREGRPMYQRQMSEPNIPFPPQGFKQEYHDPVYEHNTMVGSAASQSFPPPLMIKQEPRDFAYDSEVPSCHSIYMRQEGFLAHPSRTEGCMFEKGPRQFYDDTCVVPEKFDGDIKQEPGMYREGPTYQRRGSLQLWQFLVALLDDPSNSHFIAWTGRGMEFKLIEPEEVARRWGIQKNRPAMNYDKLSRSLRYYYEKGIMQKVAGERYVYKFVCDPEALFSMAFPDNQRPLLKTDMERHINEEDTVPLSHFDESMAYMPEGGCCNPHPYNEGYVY
# Chain of ETV6 (P41212 whole entry): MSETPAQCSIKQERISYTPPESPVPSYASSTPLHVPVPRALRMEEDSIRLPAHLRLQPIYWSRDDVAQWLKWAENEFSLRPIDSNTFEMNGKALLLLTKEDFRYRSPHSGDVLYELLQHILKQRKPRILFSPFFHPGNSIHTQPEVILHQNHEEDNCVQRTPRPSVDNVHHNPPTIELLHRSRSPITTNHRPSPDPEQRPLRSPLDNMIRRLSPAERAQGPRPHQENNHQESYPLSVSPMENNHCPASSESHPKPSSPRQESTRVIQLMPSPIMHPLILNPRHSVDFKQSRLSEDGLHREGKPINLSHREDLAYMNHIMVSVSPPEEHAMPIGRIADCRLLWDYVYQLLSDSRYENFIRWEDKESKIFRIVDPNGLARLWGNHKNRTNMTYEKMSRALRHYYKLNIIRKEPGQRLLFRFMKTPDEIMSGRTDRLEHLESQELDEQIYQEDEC
sequence,measurement,setting,value
CTGGAA,binding signal,FEV,"1.2 fold enrichment (6-mer frequency, TF over GST control)"
same,binding signal,ETV5,"1.29 fold enrichment (6-mer frequency, TF over GST control)"
same,binding signal,HSF1,"4.43 fold enrichment (6-mer frequency, TF over GST control)"
same,binding signal,SPIC,"1.2 fold enrichment (6-mer frequency, TF over GST control)"
same,binding signal,ELF4,"1.23 fold enrichment (6-mer frequency, TF over GST control)"
same,binding signal,ELK4,"1.08 fold enrichment (6-mer frequency, TF over GST control)"
same,binding signal,ETV2,"1.43 fold enrichment (6-mer frequency, TF over GST control)"
same,binding signal,ELF3,"1.11 fold enrichment (6-mer frequency, TF over GST control)"
same,binding signal,CRX,"1.89 fold enrichment (6-mer frequency, TF over GST control)"
same,binding signal,ETV1,"1.32 fold enrichment (6-mer frequency, TF over GST control)"
same,binding signal,ERF,"1.26 fold enrichment (6-mer frequency, TF over GST control)"
same,binding signal,ETV3L,"1.36 fold enrichment (6-mer frequency, TF over GST control)"
same,binding signal,ETS2,"1.3 fold enrichment (6-mer frequency, TF over GST control)"
same,binding signal,SPDEF,"1.16 fold enrichment (6-mer frequency, TF over GST control)"
same,binding signal,ETV7,"1.32 fold enrichment (6-mer frequency, TF over GST control)"
same,binding signal,ELF5,"1.34 fold enrichment (6-mer frequency, TF over GST control)"
same,binding signal,ETV3,"1.27 fold enrichment (6-mer frequency, TF over GST control)"
same,binding signal,ETV6,"1.34 fold enrichment (6-mer frequency, TF over GST control)"
